Pol beta inh: qHTS Assay for Inhibitors of DNA Polymerase Beta; Pol beta primer extension/strand displacement, fluorescence kinetic; Potency, µM (highest dose often 114 µM), hits mostly inhibitors; 1.3% of 340,000 active; AID 485314, 2010
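Reaction started by 50 nM substrate onto compound-treated Pol beta (10 nM, 15 min preincubation, room temperature); plates read at 0 min and 10 min. Normalized concentration-effect data fitted by four-parameter Hill equation.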
POLI inh: qHTS for Inhibitors of Polymerase Iota. 1% of 390,000 active. Pol iota fluorescent replication assay, 10 min. DNA polymerase iota (Homo sapiens), Q9UNA4. AID 588590, 2011. Potency, µM (highest dose often 115 µM), usual class: inhibitors
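Fluorescent replication assay read twice, at 0 min and 10 min after adding 50 nM (final) substrate. Enzyme (10 nM) and compounds were first incubated 15 min at room temperature; enzyme-free buffer wells were negative controls.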
PI5P4K alpha inh: qHTS for Inhibitors of phosphatidylinositol 5-phosphate 4-kinase (PI5P4K); Phosphatidylinositol 5-phosphate 4-kinase type-2 alpha (Homo sapiens), P48426; PI5P4Kalpha enzyme, ADP-Glo luminescence, 60 min; hits give low values; max response, %; 1.2% of 330,000 active; active = max response of -50% or lower; inconclusive = between -30% and -50%; inactive = -30% or higher; note: value at the top dose of about 77 µM
Target sequence (P48426 whole entry, looked up): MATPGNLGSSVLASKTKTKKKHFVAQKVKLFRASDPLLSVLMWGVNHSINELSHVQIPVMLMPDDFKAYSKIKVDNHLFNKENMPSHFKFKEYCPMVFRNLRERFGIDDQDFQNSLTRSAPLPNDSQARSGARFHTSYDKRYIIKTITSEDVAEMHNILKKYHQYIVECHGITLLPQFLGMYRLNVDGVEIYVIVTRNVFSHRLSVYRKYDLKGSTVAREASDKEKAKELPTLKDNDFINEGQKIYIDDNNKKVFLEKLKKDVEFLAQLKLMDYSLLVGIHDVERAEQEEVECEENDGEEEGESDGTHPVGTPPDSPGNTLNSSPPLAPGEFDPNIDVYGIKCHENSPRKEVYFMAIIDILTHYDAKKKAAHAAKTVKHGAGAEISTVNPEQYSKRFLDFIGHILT
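Compounds were pin-transferred onto PI5P4Kalpha and substrate in HEPES pH 7.4 buffer with EGTA, CHAPS and 5% DMSO. ATP (5 microM final) started the reaction, which ran 60 minutes at room temperature before ADP-Glo detection.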
Pol kappa inh: qHTS for Inhibitors of Polymerase Kappa; DNA polymerase kappa (Homo sapiens), Q9UBT6; purified Pol kappa, fluorescent DNA synthesis assay, 10 min; Potency, µM (top dose mostly 107 µM), usual class: inhibitors; 0.53% of 400,000 active; AID 588579, 2011
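50 nM final substrate added after 15 min RT preincubation of 10 nM Pol kappa with compound; fluorescence read at 0 and 10 min.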
POLH inh: qHTS for Inhibitors of Polymerase Eta. DNA polymerase eta (Homo sapiens), Q9Y253. 1.2% of 390,000 active. recombinant Pol eta, fluorescent DNA replication assay. Potency, µM (highest dose often 114 µM), usual class: inhibitors
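Fluorescent replication assay: 50 nM final substrate added after a 15 min room-temperature compound preincubation with 10 nM enzyme. Signal taken at 0 min and again at 10 min.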
WRN helicase inh: qHTS for Inhibitors of WRN Helicase. WRN helicase unwinding, fluorescent forked duplex, kinetic. Potency, µM (highest dose often 114 µM), most hits filed as inhibitors. 0.46% of 360,000 active; note: nearly all actives have a fitted effect of over 55% in size
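WRN at 20 nM final was preincubated with compound for 15 min at room temperature; reaction started with 100 nM forked duplex oligonucleotide carrying fluorophore and quencher plus 2 mM ATP (final). Unwinding followed kinetically by red fluorescence (ex 525/em 598 nm).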
Of the large screens only hits and unclear results are named; the others gave an inactive call; ! = not confirmed by another sample. Most compounds without a hit are left out; they make up all but 2.8% or so of the library. Unless noted, calls come from the whole dose curve; as a rule, active = well fitted curve in the direction sought with a large enough effect; inconclusive = small, poorly fitted or top-dose-only effect, or another doubt; inactive = no such curve, though single readings can be large; an effect the other way counts as inactive or inconclusive.

Cc1ccc(NC(=O)CSc2nc(NS(=O)(=O)c3ccc(C)cc3)cc(=O)[nH]2)cc1	Pol beta inh 28.2µM (no result: PI5P4K alpha inh)
Cc1ccc(OCC(=O)N2CCC(N3CCCCCC3)CC2)cc1	none
CC(C)c1nnc(NC(=O)Cc2cccs2)s1	none
O=c1c(C(c2ccc(Cl)cc2)c2c(O)nc3n(c2=O)CCS3)c(O)nc2n1CCS2	POLI inh inconclusive, PI5P4K alpha inh inconclusive, Pol kappa inh inconclusive, POLH inh 89µM
COc1cccc(N=C2NC(=O)/C(=C/c3cc([N+](=O)[O-])ccc3O)S2)c1	POLI inh inconclusive, PI5P4K alpha inh -76, POLH inh 28µM
CN(Cc1ccc(Cl)s1)C(=O)CN1C(=O)N(C)C2(CCCCC2)C1=O	none (no result: Pol beta inh)
CC(C)CN1CCC(=O)N([C@H](COc2ccccc2)Cc2ccccc2)CC1	POLI inh 89.1µM!
CCc1nnc(NC(=O)c2ccc(Cl)c(S(=O)(=O)N3CCc4ccccc43)c2)s1	Pol beta inh 20µM, POLI inh inconclusive, POLH inh inconclusive
CCC1=NN2C(=N)/C(=C\c3cccn3-c3ccc(Cl)cc3)C(=O)N=C2S1	Pol beta inh 28.2µM, POLI inh inconclusive, POLH inh inconclusive
O=C(O)C(Cc1ccccc1)N1C(=O)/C(=C/c2cccc3ccccc23)SC1=S (stereo unspecified)	Pol beta inh 32µM (no result: POLI inh, PI5P4K alpha inh, Pol kappa inh, POLH inh, WRN helicase inh)
O=C(O)c1cccc(N2C(=O)c3ccc(C(=O)c4cccc([N+](=O)[O-])c4)cc3C2=O)c1	POLH inh 56µM
O=C(C[n+]1ccc(CCSc2ccc(F)cc2)cc1)c1ccccc1	PI5P4K alpha inh -53, WRN helicase inh 40µM
O=S(=O)(Nc1ncnc2sc3c(c12)CCC3)c1ccc(Cl)s1	POLI inh inconclusive, POLH inh 35µM
CC1CCN(C(=O)COC(=O)c2cc(Cl)c3c(c2)OCO3)CC1	POLH inh inconclusive (no result: Pol beta inh)
Cc1cccc(NC(=O)CC2SC(=O)N(c3ccccc3)C2=O)c1 (stereo unspecified)	WRN helicase inh 100µM
Cc1cccc(-c2nnn3c2nc(NCCc2ccc(S(N)(=O)=O)cc2)c2ccccc23)c1	Pol beta inh 10µM, POLI inh inconclusive, POLH inh inconclusive
O=C(Nc1ccc(S(=O)(=O)Nc2nccs2)cc1)c1ccc(F)cc1	none
Cc1ccc(NC(=O)c2ccc(Nc3c([N+](=O)[O-])cc([N+](=O)[O-])cc3[N+](=O)[O-])cc2)cc1	Pol beta inh inconclusive, POLI inh 20µM, POLH inh inconclusive, WRN helicase inh inconclusive
O=C(CCc1nc(-c2ccccc2)no1)NC1CCCCCC1	none (no result: Pol beta inh)
O=C(CCCCCCCC(=O)NNC(=O)Nc1ccccc1)NNC(=O)Nc1ccccc1	Pol beta inh 31.6µM, POLI inh inconclusive
CN(C)c1ccc(CC(=O)N2CCCC(c3cc(C(=O)Nc4ccc(F)c(Cl)c4)no3)C2)cc1 (stereo unspecified)	none (no result: Pol beta inh, POLI inh, Pol kappa inh, POLH inh)
CC(OC(=O)c1cc(=O)[nH]c2ccccc12)c1ccccc1 (stereo unspecified)	none (no result: PI5P4K alpha inh)
O=C(CCNS(=O)(=O)c1ccccc1)OCc1ccc([N+](=O)[O-])cc1	none (no result: Pol beta inh, POLI inh, Pol kappa inh)
CC(C)c1nn2c(=O)cc(COC(=O)CNC(=O)c3ccccc3Cl)nc2s1	none (no result: PI5P4K alpha inh, WRN helicase inh)
Cc1ccc2cc3cc(C(=O)NCc4ccco4)oc3nc2c1	Pol beta inh 79µM, POLI inh inconclusive, Pol kappa inh inconclusive, POLH inh inconclusive, WRN helicase inh inconclusive
COc1ccccc1C(=O)Nc1ccccc1OCc1cc(=O)n2cc(C)sc2n1	none (no result: PI5P4K alpha inh, WRN helicase inh)
Cc1cc(OC(=O)c2cccc(Br)c2)c([N+](=O)[O-])c(=O)[nH]1	POLI inh inconclusive
Cc1ccc(NC(=O)CCC(=O)N/N=C/c2ccc([N+](=O)[O-])o2)cc1C	Pol beta inh inconclusive, POLI inh inconclusive
O=[N+]([O-])c1ccc(O)c(C=Nc2ccc3nc(-c4ccccc4)[nH]c3c2)c1	Pol beta inh 28µM, PI5P4K alpha inh inconclusive, POLH inh inconclusive
N#C/C(=N\Nc1ccc([N+](=O)[O-])cc1)C(N)=S	POLI inh inconclusive, PI5P4K alpha inh inconclusive
CC(C)(S)[C@H](N)C(=O)O	none (no result: Pol beta inh, POLI inh, PI5P4K alpha inh, POLH inh, WRN helicase inh)
Nc1ncnc2oc(-c3ccoc3)c(-c3ccco3)c12	POLI inh 11µM, Pol kappa inh 20µM (no result: Pol beta inh, PI5P4K alpha inh, POLH inh, WRN helicase inh)
CCn1c(CNC(=O)c2ccccc2F)nnc1SCC(=O)NC1CCCCC1	none
COc1ccc(/C=C2\CCn3c2nc2cc(C(=O)O)ccc2c3=O)cc1OC	PI5P4K alpha inh inconclusive, WRN helicase inh inconclusive
Cc1cn([C@H]2C[C@H](O)[C@@H](/C=C/C(=O)NCCC(c3ccccc3)c3ccccc3)O2)c(=O)[nH]c1=O	none (no result: Pol beta inh, POLI inh, Pol kappa inh, POLH inh)
O=C(N/C(=C\c1ccc(Br)cc1)C(=O)N1CCCC1)c1ccccc1F	none
[O-][n+]1cccc2c(Br)cc(Br)c(O)c21	none
N#CC(C#N)=NNc1ccc2cn[nH]c2c1	PI5P4K alpha inh -64 (no result: Pol beta inh, POLI inh, Pol kappa inh, POLH inh)
O=C(NCc1ccccn1)C1Nc2ccc(C(F)(F)F)cc2C2C=CCC12 (stereo unspecified)	POLI inh inconclusive, PI5P4K alpha inh inconclusive (no result: Pol beta inh)
Cc1cccc2c(N=Nc3ccc(S(=O)(=O)Nc4cccc(Cl)c4)cc3[N+](=O)[O-])c(O)[nH]c12	PI5P4K alpha inh -71, POLH inh inconclusive
CSc1sccc1/C=C(/C#N)C(=O)c1ccco1	POLI inh inconclusive, POLH inh inconclusive, WRN helicase inh 50µM
CCOC1=C/C(=C/c2c(N)n3nc(CC(=O)N4CCCCC4)sc3nc2=O)C=CC1=O	POLI inh inconclusive, PI5P4K alpha inh -66, Pol kappa inh inconclusive, POLH inh inconclusive
Fc1ccc(-c2csc(=Nc3cccc(C(F)(F)F)c3)n2Cc2ccc3c(c2)OCO3)cc1	POLI inh inconclusive (no result: PI5P4K alpha inh, WRN helicase inh)
O=C(NCCc1ccccc1)c1ccc(Cn2c(=O)c3cccn3c3cccnc32)cc1	none (no result: PI5P4K alpha inh, WRN helicase inh)
Cc1ccc(NC(=O)CC2SC(=O)N(c3ccccc3)C2=O)cc1 (stereo unspecified)	WRN helicase inh inconclusive
COc1cc2ccc(=O)oc2c(O)c1O	POLI inh inconclusive, Pol kappa inh 50µM (no result: Pol beta inh)
CCCn1cc(S(=O)(=O)CC(=O)Nc2ccc(OC)cc2OC)c2ccccc21	none (no result: PI5P4K alpha inh)
COc1cc(N(C)C)c(OC)cc1C=C1C=CC=C1	none (no result: Pol beta inh, PI5P4K alpha inh, POLH inh, WRN helicase inh)
O=C(Nc1ccccc1)N1CC[C@@]2(CCCN(C(=O)c3csnn3)C2)C1	none (no result: Pol beta inh, POLI inh, PI5P4K alpha inh, POLH inh, WRN helicase inh)
Cc1ccc(-n2c(SCc3ccc(C(=O)O)cc3)nnc2-c2ccncc2)cc1	none
COc1ccc(CNC(=O)c2cc3cc4ccc(C)cc4nc3o2)cc1	none (no result: PI5P4K alpha inh, WRN helicase inh)
C=CCn1c(SCC(=O)NNC(=O)Nc2ccc(C)cc2)nnc1-c1ccccc1	none
O=C(Cc1ccc(F)cc1)NO	none (no result: Pol beta inh, PI5P4K alpha inh, POLH inh, WRN helicase inh)
O=C(c1cc(Br)c[nH]1)N1CCSCC1	none
COC(=O)c1ccc(Cl)cc1NC(=O)N1CCC(CN2CCC(C)CC2)CC1	none (no result: PI5P4K alpha inh, WRN helicase inh)
Cc1nnc(NC(=O)c2nc(S(=O)(=O)Cc3ccccc3C)ncc2Cl)s1	Pol beta inh inconclusive, POLI inh inconclusive, POLH inh 56µM

Assay outcomes from PubChem.
